This is part of a sample that, as a whole, favours compounds with a hit. Of some 83,000 tested, about 20% had one in any assay.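 Assay: single dose, 48 h. Readout: percent growth (0 = no net growth; negative = cell death). Active: <10.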 Values without a mark were called inactive. Activity calls are given as the source filed them.

Among the test systems are NCI-H23 lung; NCI-H226 lung; NCI-H322M lung; HOP-62 NSCLC; NCI-H460 lung; HOP-92 NSCLC; NCI-H522 lung; A549/ATCC NSCLC; 786-0 renal; COLO 205 colon.
Assay in all cases: NCI-60 one-dose screen, 48 h (100 = growth as untreated, 0 = no growth, -100 = all killed)
Settings in all cases: 10 µM unless noted

Take `COc1ccc(C2C3CCc4ccccc4C3=NN2C(=O)c2cc(OC)c(OC)c(OC)c2)cc1O` (configuration not stated): the growth was 98% with NCI-H23 lung; 89.1% with NCI-H226 lung; 86.2% in the experiment with NCI-H322M lung; 92.8% in the experiment with HOP-62 NSCLC; 108% in the experiment with NCI-H460 lung; 84.2% in the experiment on HOP-92 NSCLC. Moreover, the growth in the experiment on NCI-H522 lung was 81.8%; with A549/ATCC NSCLC, 102%; in the experiment on 786-0 renal it was 106%; in the experiment on COLO 205 colon, 113%.

For the molecule `NNC(=O)Cc1ccccc1`, the growth was 93.2% with NCI-H23 lung; 78.2% with NCI-H226 lung; 74.2% in the experiment on NCI-H322M lung; 92.2% in the experiment on HOP-62 NSCLC; 94.7% in the experiment on NCI-H460 lung; -17.8% (active) with HOP-92 NSCLC. Besides, the growth in the experiment on NCI-H522 lung was 77.6%; in the experiment on A549/ATCC NSCLC, 86.3%; in the experiment with 786-0 renal, 92.1%; with COLO 205 colon, 112%.

Regarding `COc1ccc(/C=C2\Cc3c(Br)cccc3C2=O)c(OC)c1`, the growth with NCI-H23 lung is 66%; with NCI-H226 lung, 93.7%; with NCI-H322M lung, 94.7%; with HOP-62 NSCLC, 69.6%; in the experiment on NCI-H460 lung, 79.8%; with HOP-92 NSCLC it was 88.2%. The growth in the experiment with NCI-H522 lung was 55.9%; in the experiment with A549/ATCC NSCLC, 68.9%; in the experiment with 786-0 renal, 93%; in the experiment with COLO 205 colon, 80.3%.

In the case of `FC1(F)CCN(Cc2c[nH]c3cc(Cl)ccc23)C[C@H]1CCc1ccccc1`, the growth is 67.7% with NCI-H23 lung; 43.5% with NCI-H226 lung; 84.3% in the experiment on NCI-H322M lung; 46.1% with HOP-62 NSCLC; 42.8% in the experiment with NCI-H460 lung; 37.3% with HOP-92 NSCLC. Also, the growth with NCI-H522 lung is 67.6%; in the experiment on A549/ATCC NSCLC it was 43%; in the experiment with 786-0 renal it was 66.9%; in the experiment on COLO 205 colon it was 69.5%.

On to `O=C(Nc1ccc(Oc2ccc(Nc3nc4ccccc4s3)cc2)cc1)Nc1ccc(Cl)c(C(F)(F)F)c1`, for which the growth in the experiment with NCI-H23 lung was -20.2% (active); in the experiment on NCI-H226 lung, 4.93% (active); in the experiment on NCI-H322M lung it was 25.7%; in the experiment on HOP-62 NSCLC, 17%; in the experiment on NCI-H460 lung, 1.39% (active); in the experiment with HOP-92 NSCLC, -25% (active). Moreover, the growth with NCI-H522 lung is -36.8% (active); in the experiment on A549/ATCC NSCLC, 9.75% (active); with 786-0 renal, 1.24% (active); in the experiment with COLO 205 colon, -84% (active).

Take `CC1=C(C(=O)Nc2ccc(F)cc2)C(c2ccccc2)C2=C(CC(C)(C)CC2=O)N1` (configuration not stated): the growth was 72.2% with NCI-H23 lung; 84.9% with NCI-H226 lung; 95.9% in the experiment with NCI-H322M lung; 96.1% in the experiment with HOP-62 NSCLC; 73% in the experiment with NCI-H460 lung; -3.3% (active) with HOP-92 NSCLC. The growth with NCI-H522 lung was 53.4%; in the experiment on A549/ATCC NSCLC it was 76.7%; in the experiment on 786-0 renal, 84.6%; in the experiment with COLO 205 colon, 99.2%.

On to `Oc1ccc(Cl)cc1-c1cc(-c2ccccc2Cl)[nH]n1`, for which the growth in the experiment on NCI-H23 lung is 47.8%; in the experiment with NCI-H226 lung, 81.8%; in the experiment with NCI-H322M lung, 65.1%; with HOP-62 NSCLC, 63.3%; with NCI-H460 lung it was 37.1%; in the experiment with HOP-92 NSCLC it was 20.6%. In addition, the results for the growth in the experiment on NCI-H522 lung, in the experiment on 786-0 renal and with COLO 205 colon were 27.4%, 84.7% and 104%, respectively.

As to `CC(C)COC(=O)NC(C)(C)C`, the growth with NCI-H23 lung was 101%; with NCI-H226 lung, 104%; with NCI-H322M lung it was 100%; in the experiment with HOP-62 NSCLC it was 107%; in the experiment with NCI-H460 lung, 107%; with HOP-92 NSCLC, 98.9%. The figures for the growth in the experiment on NCI-H522 lung, in the experiment on 786-0 renal and in the experiment with COLO 205 colon were 71.5%, 98.1% and 106%, respectively.

As for `Cc1ccc(NC(=O)Cn2nncc2CN2C(=O)CSC2=O)cc1C`, the growth was 96.8% in the experiment on NCI-H23 lung; 90.7% in the experiment with NCI-H226 lung; 103% in the experiment with NCI-H322M lung; 98.5% in the experiment on HOP-62 NSCLC; 105% in the experiment on NCI-H460 lung; 112% with HOP-92 NSCLC. The growth in the experiment with NCI-H522 lung was 94.8%; in the experiment on 786-0 renal, 108%; in the experiment with COLO 205 colon, 106%.

With `Cc1ccc(NC(=O)c2nc(S(C)(=O)=O)oc2-c2ccc(F)cc2)cc1Nc1ccc2ncn(C)c(=O)c2c1`, the growth with NCI-H23 lung was 60.4%; in the experiment on NCI-H226 lung, 85.2%; with NCI-H322M lung it was 108%; with HOP-62 NSCLC it was 100%; in the experiment on NCI-H460 lung, 83.6%; in the experiment with HOP-92 NSCLC it was 108%. In addition, the growth in the experiment with NCI-H522 lung was -7.9% (active); in the experiment on 786-0 renal, 78.8%; in the experiment on COLO 205 colon, -8.69% (active).

As to `CC(C)CC(NC(=O)C(CCCN=C(N)N)NC(=O)OCc1ccccc1)C(=O)NC(CNC(=O)/C=C/c1ccccc1)C(C)C` (configuration not stated), the growth was 109% in the experiment on NCI-H23 lung; 100% in the experiment on NCI-H226 lung; 104% in the experiment on NCI-H322M lung; 107% in the experiment on HOP-62 NSCLC; 108% in the experiment with NCI-H460 lung; 89.2% with HOP-92 NSCLC. Moreover, the growth in the experiment on NCI-H522 lung is 98.7%; with 786-0 renal it was 101%; in the experiment with COLO 205 colon, 117%.

Turning to `COc1ccc2cc(-c3nc(C)c(C(C)=O)c(-c4ccc(C)cc4)n3)ccc2c1`, the growth was 89.2% in the experiment on NCI-H23 lung; 80.1% with NCI-H226 lung; 87.5% in the experiment with NCI-H322M lung; 105% in the experiment with HOP-62 NSCLC; 92.6% with NCI-H460 lung; 86.2% with HOP-92 NSCLC. For the same molecule, the growth was 81.3% in the experiment with NCI-H522 lung, 87.9% in the experiment with 786-0 renal and 102% in the experiment on COLO 205 colon.

For the molecule `C/C(=C\C(=N\N=C(N)N)c1ccc(Cl)cc1)c1ccc(Cl)cc1`, the growth was -71.5% (active) with NCI-H23 lung; -69.6% (active) with NCI-H226 lung; -36% (active) with NCI-H322M lung; -86.3% (active) with HOP-62 NSCLC; -66.8% (active) with NCI-H460 lung; -77% (active) in the experiment with HOP-92 NSCLC. For the same molecule, the growth in the experiment on NCI-H522 lung is -88.4% (active); in the experiment on 786-0 renal it was -70.3% (active); in the experiment with COLO 205 colon it was -90.2% (active).

On to `ClCc1cccc(CSc2ncnc3c2ncn3Cc2cccc(CCl)c2)c1`, for which the growth with NCI-H23 lung was 33.9%; with NCI-H226 lung, -54.8% (active); with NCI-H322M lung, 101%; in the experiment with HOP-62 NSCLC it was -38.8% (active); in the experiment on NCI-H460 lung, 36.7%; in the experiment on HOP-92 NSCLC it was 99.3%. Besides, the growth is -69.8% (active) with NCI-H522 lung, 13% in the experiment with 786-0 renal and 26.3% with COLO 205 colon.

These data come from PubChem BioAssay (NCI).
